In PubChem BioAssay AID1851 (National Center for Advancing Translational Sciences (NCATS), 2009):
Screen size: about 16,000 compounds; about 2,600 (16%) were called active. Not shown: some 20% with an inconclusive outcome. Calls come from the whole dose curve; as a rule, active = well fitted curve in the direction sought with a large enough effect; inconclusive = small, poorly fitted or top-dose-only effect, or effect the other way; inactive = no such curve, though single readings can be large or run the other way. A selection follows.

target: Cytochrome P450 2D6 (Homo sapiens) (UniProt P10635); test: Cytochrome panel assay with activity outcomes; details: recombinant CYP, pro-luciferin dealkylation, luminescence, p450-cyp2d6; series mostly up to 57.1 µM; activity, negative = inhibition: at the top concentration
Sequence (P10635 whole entry, looked up): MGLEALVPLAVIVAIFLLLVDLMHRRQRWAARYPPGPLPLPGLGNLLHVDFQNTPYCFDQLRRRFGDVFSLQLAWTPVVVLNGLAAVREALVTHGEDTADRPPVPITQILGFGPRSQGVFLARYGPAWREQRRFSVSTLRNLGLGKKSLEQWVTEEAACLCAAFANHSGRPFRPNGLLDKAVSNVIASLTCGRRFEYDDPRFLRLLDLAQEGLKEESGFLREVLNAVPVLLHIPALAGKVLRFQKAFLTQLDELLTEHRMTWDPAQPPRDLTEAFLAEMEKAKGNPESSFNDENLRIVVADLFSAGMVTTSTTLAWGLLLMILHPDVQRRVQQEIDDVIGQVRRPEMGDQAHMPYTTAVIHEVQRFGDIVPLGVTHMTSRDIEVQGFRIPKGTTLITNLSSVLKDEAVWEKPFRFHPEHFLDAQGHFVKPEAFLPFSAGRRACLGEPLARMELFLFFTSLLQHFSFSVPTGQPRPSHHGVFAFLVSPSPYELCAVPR
% is set by controls: 0 for no effect and ±100 for the full control effect.

activity, negative = inhibition, inactive:
CC(=O)N(CC(=O)O)c1ccccc1C(=O)O 10.9%, Cc1cc(C)cc(C(=O)N(NC(=O)Nc2ccc(Cl)cc2)C(C)(C)C)c1 -12.7%, CCOC(=O)c1ccc(Cl)c(NC(=O)c2ccc(-c3ccccc3)cc2)c1 -9.32%, COc1cc(/C=N\NC(=O)C2C(=O)NCC2c2ccccc2)cc(OC)c1O (centres undefined) 0.0367%, Cn1cc(C(=O)N/N=C/C(Br)=C\c2ccccc2)ccc1=O -26.6%, CCC(C)(C(=O)NC1CCCC1)N(Cc1ccco1)C(=O)c1ccccn1 (centres undefined) 17.4%, CCc1cc2c(nc1CC)CCN(CC/C(C)=N/OC[C@@H](C)[C@H](OCc1ccccc1)C(C)C)C2 -10.6% [at 11.4 µM], O=C(O)[C@H]1CCCN(CCC=C(c2ccccc2)c2ccccc2)C1 -4.61%, CN(C)c1ccnc(-c2cccc(NS(C)(=O)=O)c2)n1 -4.86%, COc1ccc(S(=O)(=O)Nc2cccc(Cl)c2)cc1OC -24.4%, Cc1cc(C)c(S(C)(=O)=O)c(Oc2ccc(C(C)(C)C)cc2)n1 -9.68%, CCC/C=C(\CCC)C(NS(=O)(=O)c1ccc(C(F)(F)F)cc1)c1ccc(C(=O)OC)cc1 (centres undefined) 2.44%, O=C(NNC(=O)C1CC(c2cccnc2)=NO1)Nc1cccc(F)c1 (centres undefined) -21.5%, Cc1ccc([C@@]2(C)CC/C(=N/N=C3\CC[C@](C)(c4ccc(C)c(C)c4)c4cc(C)c(C)cc43)c3cc(C)c(C)cc32)cc1C -2.73% [at 11.4 µM], CCN(C(=O)Cn1c(=O)oc2ccccc21)c1cccc(C(F)(F)F)c1 -17.9%, CC(C)(C)OC(=O)NCCc1nnc(SCC(=O)Nc2cccc(Cl)c2)o1 -19.6%, CCOC(=O)c1c2ccc(OCC(=O)N/N=C/c3ccc(Cl)cc3)cc2n2ccccc12 -6.7%, CSc1nnc(-c2sc(-c3ccccc3)nc2C)n1C -9.68%, CCOC(=O)c1c(NC(=O)CCC(=O)N2CCOCC2)sc2c1CC(C)(C)OC2 -6.11%, O=C(Nc1ccccc1)N1CC[C@@]2(CCCN(C(=O)c3cnccn3)C2)C1 2.56%, CCCCN(C)S(=O)(=O)c1ccc(C(=O)Nc2nnc(CSC)o2)cc1 14.6%, Cc1noc(C)c1-c1ccc2ncnc(N(C)C)c2c1 -8.41%, Cc1c(NC(=O)C2CCN(S(=O)(=O)c3ccc(Cl)cc3)CC2)c(=O)n(-c2ccccc2)n1C 10.2%, Nc1ccc(S(=O)(=O)Nc2ncccn2)cc1 -3.37% [at 25.6 µM], O=C(Nc1cccc(F)c1)N1CCC2(CC1)CCN(C(=O)c1csnn1)CC2 -19.8%, Cc1[nH]n(-c2ccccc2)c(=O)c1CCOC(=O)c1cccc(C(F)(F)F)c1 -23.9%, O=C(Oc1ccccc1)N1CCC2(CC1)CCN(c1cccc(-c3ccccc3)c1)CC2 -1.29%, O=C(NCCN1CCN(C(=O)C(c2ccccc2)c2ccccc2)CC1)C(=O)Nc1ccccc1 -10%, COc1ccc(COC(=O)N/N=C2/C[C@@H](O)[C@@H](O)[C@@H]3[C@H]4C(=O)N(c5ccc(F)cc5F)C(=O)[C@@H]4CC[C@H]23)cc1 -14.9% [at 11.4 µM], CCN1C(=O)[C@H]2[C@H]3[C@H](O)[C@H](O)C/C(=N/O[C@@H](C)c4cn([C@H]5COC[C@H]5O)nn4)[C@@H]3CC[C@@H]2C1=O -1.04% [at 11.4 µM], CC(C)CN=C(N)N=C(N)N 7.41% [at 11.4 µM], Cc1ccc(C(C)C)n1C(=O)OC(C)(C)C 0.591% [at 11.4 µM], O=c1cnc2cnc(N3CCOCC3)nc2n1C[C@H]1CCCO1 0.524%, O=C(O)CC[C@]1(C(=O)O)CCC(=O)c2ccccc21 10.4% [at 11.4 µM], CC(=O)N1CCN(c2nc(C)nc3sc4c(c23)CCC(C)C4)CC1 (centres undefined) -13.3%, Cc1ccc(NC(=O)CN2C(=O)S/C(=C\c3cccn3C)C2=O)cc1 22%, O=C(O)CCC(=O)N1CCc2cc(S(=O)(=O)N3CCCCC3)ccc21 4.95%, COc1ccccc1-c1c(C)oc2c(CN3CCN(CCO)CC3)c(O)ccc2c1=O -8.47%, CO[C@@H]1COC(=O)[C@H]2CCCN2C(=O)C/C=C\[C@@H](C)[C@H](OC)COC(=O)[C@H]2CCCN2C(=O)C/C=C\[C@H]1C 9.95% [at 11.4 µM], COc1ccc(/C=C/C(=O)NCc2cn(C)nc2C)cc1COc1ccc(Br)cc1 -13.3%, Cn1cccc1C(=O)N1CCC2(CC1)CN(c1ccncc1)C2 -7.3%, CCc1ccc(CN(C(=O)c2cc3ccccc3oc2=O)C2CCS(=O)(=O)C2)cc1 (centres undefined) -3.54%, COc1ccc(NC(=O)C(=O)NNC(=O)c2cccs2)c(OC)c1 -15.1%, CCc1ccc(N2CC(C)Cn3c2nc2c3c(=O)n(CCN3CCOCC3)c(=O)n2C)cc1 (centres undefined) -5.49%, CCOc1ccc(OCC)c(-c2c(=O)n(OCc3ccc(C(C)(C)C)cc3)c3ccccc3[n+]2[O-])c1 -0.869%, CC(C)(C)c1cc(C(=O)O)c(CN2CCCCC2)o1 25.2%, CC(C)(C)c1ccc(OCC(=O)N/N=C/c2cc(Br)ccc2OC(=O)c2ccco2)cc1 28.3%, CC(C)=CC(=O)OCC(=O)Nc1ncc(Cl)c(C)c1Cl -38.3%, CN1C(=O)NC(c2ccc(O)cc2)C(C(=O)c2cccs2)C1(O)C(F)(F)F (centres undefined) -6.24%, CS(=O)(=O)Nc1ccc(C(=O)N2CCN(c3ccccc3)CC2)cc1 -5.62%, CCOc1ccc(-c2nnc3ccc(SCC(=O)NCc4ccco4)nn23)cc1 -3.12%, Cc1nc2ccccc2nc1SCC(=O)N1CCC(C)CC1 -27.1%, COc1ccc(Oc2ncc3ncc(=O)n(C4CC4)c3n2)cc1 -5.49%, O=c1c(-c2cccs2)nc2cnc(Oc3cccc(Cl)c3)nc2n1C[C@H]1CCCO1 4.62%, COC(=O)CCC(=O)NNC(=O)CCCOc1ccc(Cl)cc1Cl -7.11%, CCNc1ncc2nc(-c3cn(C)c4ccccc34)c(=O)n(Cc3cccs3)c2n1 -17.1%, CC(C)Nc1nc(NC(C)(C)C)nc(Oc2ccc(=O)n(-c3ccccc3)n2)n1 -18.2%, CC(C)=CCC/C(C)=C/CO/N=C1/C[C@@H](O)[C@@H](O)[C@@H]2[C@@H]3C(=O)N(C4CCCCC4)C(=O)[C@H]3CC[C@H]12 -9.81% [at 11.4 µM], O=C1c2ccccc2-c2ccc(N(Cc3ccc(Br)cc3)Cc3ccc(Br)cc3)cc21 -1.8% [at 11.4 µM], COc1ccc(NC(=O)N2CC3(CCN(S(=O)(=O)c4ccccc4)CC3)C2)cc1 -4.48%, CNC(=S)N1N=C(c2ccc(OC)cc2)CC1c1ccc(N(C)C)cc1 (centres undefined) -18.3%, CCOc1cc(C#N)c(NC(=O)c2cccnc2)cc1OCC -7.18%, NC(N)=N[C@H](CCC(=O)O)C(=O)O 0.897%, O=C1C2=CC[C@H]3C(=O)N(c4cccc(Oc5ccccc5)c4)C(=O)[C@@H]3[C@@H]2[C@H](O)[C@@H]2O[C@H]12 1.91% [at 11.4 µM], CC(=O)N1CCC2(CCCN(c3ccccc3)C2)CC1 -9.94%, COc1cccc(/C=N/NC(=O)CO/N=C(\C)c2cccs2)c1OC -10.8%, O=C(NCc1n[nH]c(=S)n1-c1ccccc1)c1ccc(S(=O)(=O)N2CCOCC2)cc1 14.4%, CN1CCCCC1=NCCCn1cnc2c1c(=O)n(C)c(=O)n2C 5.89%, COCCNc1nc(-c2c(C)noc2C)nc2ccccc12 -6.93%, COC(=O)[C@@H]1CC[C@H](C)[C@@H](c2ccc(C)cc2)N1C(=O)c1ccc(/C=N\O[C@@H]2O[C@H](COC(C)=O)[C@H](OC(C)=O)[C@H](OC(C)=O)[C@H]2OC(C)=O)cc1 -6.2% [at 11.4 µM], CCOC(=O)c1cc(-c2ccccc2)sc1NC(=O)C(C)(C)C 19.9%, O=C(NCc1ccccc1)C(c1ccc(F)cc1)N(Cc1ccco1)C(=O)c1ccccn1 (centres undefined) -23.4%, OCCNc1nc2ccccc2[nH]1 1.74%, CC(C)N(CCNC(=O)C1CCN(S(=O)(=O)N2CCOCC2)CC1)Cc1ccccc1 -20.1%, CCOC(=O)CSc1n[nH]c(NC(=O)c2cccc(C(F)(F)F)c2)n1 0.499%, O=C1CC(N2CCN(C(c3ccccc3)c3ccccc3)CC2)C(=O)N1Cc1ccc(N2CCCC2=O)cc1 (centres undefined) -26.1%, COc1ccc(Oc2ncc3nc(-c4cccs4)c(=O)n(Cc4cccc(OC)c4)c3n2)cc1 -14.7%, COCCn1c(=O)c(CCc2ccccc2)nc2cnc(Oc3cccc(Cl)c3)nc21 -6.18%, CC(Oc1ccc(-c2ccccc2)c(F)c1)c1ccn(S(=O)(=O)c2ccc(Cl)cc2)n1 (centres undefined) -8.63%, Cc1cnc(CNc2ncncc2-c2ccccc2C#N)cn1 -2.44%

AC50, active:
Cc1cccc(CNc2nc(-c3ccc4c(c3)OCO4)nc3ccccc23)c1 20 µM, C[N@@+]1(Cc2ccc(Cl)c(Cl)c2)CCC[C@@H]1c1ccc[n+](Cc2ccc(Cl)c(Cl)c2)c1 3.16 µM, O=C(CCN1C(=O)c2cccc3cccc(c23)C1=O)N1CCN(Cc2ccc3c(c2)OCO3)CC1 14.1 µM, CC(C)CN1CCC2(CC1)CCN(C(=O)c1cnccn1)CC2 10 µM, Cc1ccccc1-c1ccc2ncnc(NC3CC3)c2c1 7.94 µM, CC[N+](CC)(CC)CCOc1ccc(/C=C\c2ccccc2)cc1 7.94 µM, CCOc1ccc(NC2=NCC(=O)N2Cc2cccs2)cc1 7.08 µM, O=C1CC2(CCCC2)CC(=O)N1CCNC[C@H]1COc2ccccc2O1 0.126 µM, Cc1nc(-c2cccnc2)sc1C(=O)Nc1ccc(Cl)cc1 15.8 µM, Oc1ccc(Cc2nccc3cc(O)c(O)cc23)cc1O 1.26 µM, CCNc1ncc2nc(-c3cccc(C#N)c3)c(=O)n(CCC#N)c2n1 0.0316 µM, CCOc1ccc(N(C(=O)/C=C/C(=O)Nc2cc(C)on2)C(C(=O)NC2CCCC2)c2ccccc2C)cc1 (centres undefined) 14.1 µM, NC[C@@H](O)CSCc1ccc(Cl)cc1 3.16 µM, CCNc1ncc2nc(CCc3ccccc3)c(=O)n(C)c2n1 1.58 µM, CCC/C=C(\CCC)C(NS(=O)(=O)CC12CCC(CC1=O)C2(C)C)c1ccc(C(=O)OC)cc1 (centres undefined) 5.01 µM, C(=N\N1CCN(C2c3ccccc3-c3ccccc32)CC1)/c1cccnc1 0.631 µM, O=C(c1cc(C(F)(F)F)cc(C(F)(F)F)c1)N1CCC[C@@]2(CCN(Cc3ccncc3)C2)C1 5.01 µM, O=C(Nn1cnc2ccccc2c1=O)c1ccc(F)cc1Cl 28.2 µM, CCNc1ncc2nc(-c3cn(C)c4ccccc34)c(=O)n(CCC#N)c2n1 3.98 µM
